This is an account of results in publication PMC12864922, “TDP-43 directly inhibits mRNA accumulation in neurites through modulation of mRNA stability”.

Whole data set: some 9,900 sequences, median “r (bound/input frequency ratio)” near 0.7, cut for the highest 2% near 6.5. Shown is part of a subset that was picked to be rich in the highest values.

The labels stand for the following.
B1: ENSMUSG00000022095.260|Fam160b2 (ssRNA)
RNA: GGGAGUUCUACAGUCCGACGAUCGCUUCGAUAUCCGCAUGCUAGCGAGCUAUGAAUGAAUGUGAGUGUGUGUGUGUGUGUGUGUGUGUGAGAGAGAGAGAGAGAGAGCGAGCUAUGAAUGAAUGUGAGUGUGUGUGUGUGUGUGUGUGAGAGAGAGAGAGAGAGAGAGAGAGCUGUGAGUACACAUGGGUGCUGGUGUGGGACAGGAGCAGAUCUUGGUGGAGUGGGUCUACACUUGAGAUUUGUACUCGUUUGAGAGGCUGGGCAAUACUCAAUGCACUUUGGCAUUUGCAUGGUGUCUUCACUCUUGCGGUCGCACUAGUGUGGAAUUCUCGGGUGUCAAGG
B2: ENSMUSG00000022095.264|Fam160b2 (ssRNA)
RNA: GGGAGUUCUACAGUCCGACGAUCGCUUCGAUAUCCGCAUGCUAUGUGUGUGUGUGUGUGUGUGUGAGAGAGAGAGAGAGAGAGCGAGCUAUGAAUGAAUGUGAGUGUGUGUGUGUGUGUGUGUGAGAGAGAGAGAGAGAGAGAGAGAGCUGUGAGUACACAUGGGUGCUGGUGUGGGACAGGAGCAGAUCUUGGUGGAGUGGGUCUACACUUGAGAUUUGUACUCGUUUGAGAGGCUGGGCAAUACUCAAUGCACUUUGGCAUUUGCAUGGUGUCUUCACAACAGCACAGCAAUAAACAUUGUCUCUUGCGGUCGCACUAGUGUGGAAUUCUCGGGUGUCAAGG
B3: ENSMUSG00000022095.265|Fam160b2|1:16;55:75;122:126 (ssRNA)
RNA: GGGAGUUCUACAGUCCGACGAUCGCUUCGAUAUCCGCAUGCUAACACACACACACACACAGAGAGAGAGAGAGAGAGCGAGCUAUGAAUGAAUGUGACACACACACACACACACACACAGAGAGAGAGAGAGAGAGAGAGAGCUGUGAGUACACAUGGGUGCUGCACACGGACAGGAGCAGAUCUUGGUGGAGUGGGUCUACACUUGAGAUUUGUACUCGUUUGAGAGGCUGGGCAAUACUCAAUGCACUUUGGCAUUUGCAUGGUGUCUUCACAACAGCACAGCAAUAAACAUUGUGAUUGUCUCUUGCGGUCGCACUAGUGUGGAAUUCUCGGGUGUCAAGG
B4: ENSMUSG00000022095.258|Fam160b2 (ssRNA)
RNA: GGGAGUUCUACAGUCCGACGAUCGCUUCGAUAUCCGCAUGCUAGUGAGAGAGAGAGCGAGCUAUGAAUGAAUGUGAGUGUGUGUGUGUGUGUGUGUGUGUGAGAGAGAGAGAGAGAGAGCGAGCUAUGAAUGAAUGUGAGUGUGUGUGUGUGUGUGUGUGAGAGAGAGAGAGAGAGAGAGAGAGCUGUGAGUACACAUGGGUGCUGGUGUGGGACAGGAGCAGAUCUUGGUGGAGUGGGUCUACACUUGAGAUUUGUACUCGUUUGAGAGGCUGGGCAAUACUCAAUGCACUUUGGCAUUUGCCUCUUGCGGUCGCACUAGUGUGGAAUUCUCGGGUGUCAAGG
B5: ENSMUSG00000022095.267|Fam160b2 (ssRNA)
RNA: GGGAGUUCUACAGUCCGACGAUCGCUUCGAUAUCCGCAUGCUAUGUGAGAGAGAGAGAGAGAGAGCGAGCUAUGAAUGAAUGUGAGUGUGUGUGUGUGUGUGUGUGAGAGAGAGAGAGAGAGAGAGAGAGCUGUGAGUACACAUGGGUGCUGGUGUGGGACAGGAGCAGAUCUUGGUGGAGUGGGUCUACACUUGAGAUUUGUACUCGUUUGAGAGGCUGGGCAAUACUCAAUGCACUUUGGCAUUUGCAUGGUGUCUUCACAACAGCACAGCAAUAAACAUUGUGAUUGUGUGGACAUGCUGCUCUUGCGGUCGCACUAGUGUGGAAUUCUCGGGUGUCAAGG
B6: ENSMUSG00000032194.73|Kank2|146:150 (ssRNA)
RNA: GGGAGUUCUACAGUCCGACGAUCGCUUCGAUAUCCGCAUGCUAUUUGAAUGUCACUGGAAUGUUACAGUGUCUAUUGUCUCCUCAUCUUUACAGCAGGUCUCCACAAAGCCUGCUCACCACCCUUUGUCACCUCAUUUCAUUGUCUAGUGUACAAUAGGGUCUUGUCCACUGCCCUCCACCUCCAGACACACACUUCAGGGCCUGGGGUGUCUCUUGUGAUUGCUUUACAGAAUAAGAUUGCCGUACCUUAGCCGCCUGCCUCCAGUCAGAAAGCAGUGUUUUCAUUUGCCUUUUUCCUUUCUCUCUUGCGGUCGCACUAGUGUGGAAUUCUCGGGUGUCAAGG
B7: ENSMUSG00000058297.497|Spock2|151:155 (ssRNA)
RNA: GGGAGUUCUACAGUCCGACGAUCGCUUCGAUAUCCGCAUGCUAGGUUGGAGAGAGUAAAUGUGCCUUGAGAGACCACUCAGAGGUCCCAGGAGGAACGGGGGCGGGGCUUAGCCUGGGAGUUCUGGCAGGAGGCAAAGUUGGUGAGAGUCCUGGGACAUCUUACCCCCAGUGUUCCACAGGAGUCGUGACCACCACACAUGGGUGGGCACAGGUCUGCCUUGCUCCAGCCCCCUCCCUUGGUUUCUGUUGGUACCCAUUUGGCUUUUAUCUGCUUUCUGCUUCACCACUAAGUGCGUAGGUGGCUCUUGCGGUCGCACUAGUGUGGAAUUCUCGGGUGUCAAGG
B8: ENSMUSG00000061578.971|Ksr2 (ssRNA)
RNA: GGGAGUUCUACAGUCCGACGAUCGCUUCGAUAUCCGCAUGCUAGGAAGGUAGUUUUCCCCCAGAAAGUCCCUUCUAAUAAACAUUGAUGACUUUAGAAUCCAUGACUCAGAAUUUUCCAGAGACCCAAUCCCUCGGGGUCCACUUAGUGAUGGGACCAUACAAGAGUUUAUUUCCAAUUAGAGAAUUGGGUCAACUGGGAAAGGCUUCUUUCCUGGUAACCCUGCUACUGAUACUAUGUUGAAACAGGAAUCGACUCUAACUGCUUUUUGGCCUCUUCCCUGCACGGGAGUCUCAAAAUCAAGCUCUUGCGGUCGCACUAGUGUGGAAUUCUCGGGUGUCAAGG
B9: ENSMUSG00000058297.456|Spock2 (ssRNA)
RNA: GGGAGUUCUACAGUCCGACGAUCGCUUCGAUAUCCGCAUGCUAUCACACAGGUCAGAUUAUUGUCGGUCCUGCGGGCCUCAUCCUUGAAUAAGCUGCCUGCCCAGUUCCUCCAUCCGUGUUCCUGCCUGCUCCCGUUCCCUUGUUGCGGGCAGGAGAGGUAGGGCUGUGUUGGAAAGAGUUCAACCAAAUUACGGCAGCACCACAUCUUGCCGAGCCCUGGAGCUGCCCUACUAAGAGCCUCCUUAGCCCUGGGUGCUGGGAAGGAUGGUGUACGUUGGGGAAGUUUGAGGUUGGAGAGAGUACUCUUGCGGUCGCACUAGUGUGGAAUUCUCGGGUGUCAAGG
B10: ENSMUSG00000029028.209|Lrrc47 (ssRNA)
RNA: GGGAGUUCUACAGUCCGACGAUCGCUUCGAUAUCCGCAUGCUACAGCAGCUGCACAGAGGACUUGGUGGCCCCGUGCCUUGCCAUCUGGCUGAGAAGAGAACCAGACCCUCAGCCUUCCCCCUCGACACCUUCUCGUUGGUGACCUCUGACCUUAAAGGACCAUUUCUACCUUCUGUAAAAGAACACCUGUUUGGGGUUGCGUGCGGCUUUCAUCCUAAGGCCGUGCGAGAGCCGUUAGCUGUCAGAACUAGUGAAGCUCCAGGCUCCUCGUGGCAGACCCUGGACAACGCUGGUAGCUGUUCCUCUUGCGGUCGCACUAGUGUGGAAUUCUCGGGUGUCAAGG
B11: ENSMUSG00000029636.505|Wasf3|28:32 (ssRNA)
RNA: GGGAGUUCUACAGUCCGACGAUCGCUUCGAUAUCCGCAUGCUAAUCAUUUAUGAGCAUAGGAUGAUGAGGCACACAAAGCUUUGUAAUAUUUUCAGCAGAAAUGCGUGAUACAUUUGAAUCCAUUGAGGUCUGGAGGGAGGGUAUCAGCCAGAGUAGCAAGGCGGUUUUGUUUAUUUGUUUGUUUUUUUGUUUGUUUGUUUUAUGAAGGAGAGUAUCUGUUAUCUUGCAGUAUUAUCAAUGCAGUUGUAAAUUGAAUCUAAAGUGGUAUUUAAAACUGUCAAACAAUUUUUAAUCUGUUUGUACUCUUGCGGUCGCACUAGUGUGGAAUUCUCGGGUGUCAAGG
B12: ENSMUSG00000031028.267|Tub (ssRNA)
RNA: GGGAGUUCUACAGUCCGACGAUCGCUUCGAUAUCCGCAUGCUAUGCUUUGAAAUAGAUAUGUUUGGAAACGCUAAGUAGAAGUUUAAAAAGUAGAGUCAUGUAGAGUCAUGCUUUGAAUAUGUGGGUCAUGCUUUAGAUAUGAAGAGGCUAUGCAGGUAAGGAGGCUGGAUUGAUGUAAAUGGAAGUAGUACUUUAAGAAAGCUCUAGAUUUCCCAGGUUGGACACUCGACGAAAGGCACACCUGCUGCAGCAGGUUCUGACACACCUGAGCCAUACAUUGCCAUCAGAGAACCCUCAGCGAGCUCUUGCGGUCGCACUAGUGUGGAAUUCUCGGGUGUCAAGG
B13: ENSMUSG00000043670.108|Diras1 (ssRNA)
RNA: GGGAGUUCUACAGUCCGACGAUCGCUUCGAUAUCCGCAUGCUACUUUCACCUGAUCCUGUCCUUUCCCCGUGACCUCUGACCUGUGGCCUUCCCUGGGUCCAGAACACCCCUGUCCUCUCCUGUCUGCACACCAGGGUGGAUGGGCCCGAGGGCUGGGCCUCAGGCACCAGGCAAUAAACACAGGGCCUGCAGCAAUGCCCUGGCCACCCCGAGUACCACCUCUGGAAUAGCAGACGCCCACAGCACAAGCCCAGGACUGUCCCUUCAGGGGAGGCACACUGGAACCCUGAACUUGGAGUGUGCUCUUGCGGUCGCACUAGUGUGGAAUUCUCGGGUGUCAAGG

Chain of TDP-43 (Q13148 whole entry): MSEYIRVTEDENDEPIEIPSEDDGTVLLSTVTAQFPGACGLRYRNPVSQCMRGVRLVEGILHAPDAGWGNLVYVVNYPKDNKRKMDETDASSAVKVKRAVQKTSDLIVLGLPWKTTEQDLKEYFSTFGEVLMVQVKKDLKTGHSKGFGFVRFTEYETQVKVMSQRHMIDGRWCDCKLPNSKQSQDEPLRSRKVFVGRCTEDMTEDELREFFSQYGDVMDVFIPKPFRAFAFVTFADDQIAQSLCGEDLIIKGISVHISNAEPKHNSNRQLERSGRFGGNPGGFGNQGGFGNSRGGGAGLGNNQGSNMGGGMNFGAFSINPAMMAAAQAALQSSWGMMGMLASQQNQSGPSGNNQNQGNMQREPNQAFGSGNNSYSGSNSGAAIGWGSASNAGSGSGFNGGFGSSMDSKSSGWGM

This assay has as its target TDP-43 (Homo sapiens, UniProt Q13148 1-414). The assay is described as follows: RNA Bind-n-Seq with designed 260-mer pool; 25 mM Tris-HCl, 150 mM KCl, 3 mM MgCl2, BSA (printed 500 mg/mL), 20 units/mL SUPERase IN; pH not stated; 500 nM RNA pool, 1 h, 4 C; TDP-43 5, 50, 500 nM; high values mean tight binding. The settings on record: protein: recombinant; tags: SBP (GST cleaved off with PreScission; pGEX-GST-SBP). The method in brief:
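Recombinant SBP-tagged TDP-43 at 5, 50 or 500 nM was captured on streptavidin beads, then incubated 1 h at 4 °C with 500 nM of an in vitro-transcribed 260-nt 3′ UTR oligo pool in 25 mM Tris-HCl, 150 mM KCl, 3 mM MgCl2, BSA and SUPERase IN. Bound RNA was washed, eluted with biotin, reverse transcribed, PCR-amplified and sequenced. Binding is R, each oligo's mapped-read-normalized abundance in the bound sample divided by its abundance in input. Duplicates used two independent protein batches.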
Turning to B1, the binding signal is 7.36 R (bound/input frequency ratio).
Then B2, with 5.78 R (bound/input frequency ratio); and B3, with 5.93 R (bound/input frequency ratio).
Take B4: the binding signal is 4.34 R (bound/input frequency ratio).
Under B5 stands 5.01 R (bound/input frequency ratio); under B6, 1.55 R (bound/input frequency ratio).
Then B7, with 2.24 R (bound/input frequency ratio); and B8, with 0.299 R (bound/input frequency ratio).
Then B9, with 0.782 R (bound/input frequency ratio); and B10, with 0.424 R (bound/input frequency ratio); and B11, with 0.502 R (bound/input frequency ratio).
Consider B12, for which the binding signal is 2.93 R (bound/input frequency ratio).
Take B13: the binding signal is 1.22 R (bound/input frequency ratio).
